# NOMO-1 viab = STK33 inhibitor candidate reducing NOMO-1 cell viability. NOMO-1 AML viability, CellTiter-Glo luminescence, 72 h. inhibition, % (no concentration beside the values). actives 7.5% (n = 37,000); in the data active = inhibition above about 80%; inconclusive = no clear call, values can overlap the other calls
# Shh pathway inh = blocks Sonic Hedgehog signaling | Shh-LIGHT2 Gli-luciferase reporter, 30 h | inhibition, % (concentration not given with the values) | actives 2.1% (n = 22,000);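 active = mean inhibition across valid replicates above about 65%, limit read from the data; inconclusive = mean under the limit, yet half or more replicates past it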;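 note: pathway switched on by Shh-conditioned medium diluted 1 in 25 in low serum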
# PD-1 reversal = reversal of PD-1 mediated T-cell inhibition; primary human CD4 T cells, PD-L1 beads, CellTiter-Glo 96 h; activation, % (test concentration not listed); 29,000 tested, under 10 active; call rule not given here;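 note: 0% = median vehicle wells and 100% = positive control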
# MITF inhib = MITF inhibition. TRPM1 promoter luciferase, luminescence, 24 h. inhibition, % (concentration not given with the values). AID 2240. actives 0.28% (n = 37,000); in the data active = inhibition above about 85%; inconclusive = no clear call, values can overlap the other calls; inactive = below about 68%;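 note: human melanocyte line stably carrying TRPM1 promoter luciferase reporter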
# YB-1 expression = YB-1 expression inhibition. U2OS, qRT-PCR YB-1 vs CDIP delta delta Cp, 16 h; active compounds read high; zero = DMSO, each unit about twofold. delta delta Cp (YB-1 minus CDIP) (no concentration beside the values). actives 0.37% (n = 30,000). AID 434959;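 active = delta delta Cp rounded down to an integer at or above 3, about 3 SD of DMSO wells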;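 note: higher means less YB-1 transcript or more CDIP transcript relative to DMSO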
# Numbers without * were called inactive; ? = inconclusive; / = no result shown. Rows were chosen to be rich in hits. Some 7.4% of all compounds tested hit in one or more screens of this group.
SMILES,NOMO-1 viab,Shh pathway inh,PD-1 reversal,MITF inhib,YB-1 expression
O=C(CSc1nc2ccccc2o1)Nc1ccc(I)cc1,24,/,/,-15,/
COc1ccc(CN(CCN(C)C)c2ccccn2)cc1,26,-33,/,7,0.56
COc1ccc(Cl)cc1N1CCN(CCCNC(=S)Nc2ccc(Cl)cc2C)CC1,36,/,/,-10,/
O=C(O)c1cccc(NS(=O)(=O)c2cccc(C(=O)Nc3ccc(F)cc3)c2)c1,8,/,/,16,/
S=C(c1nc2ccccc2[nH]1)N1CCOCC1,17,2,0,-9,5.2*
Cc1ccc(S(=O)(=O)N2c3ccccc3C(C)(c3ccccc3)CC2(C)C)cc1 (configuration not stated),108*,57,-1,41,-0.28
C[C@@H]1CCCCO[C@@H](CN(C)C(=O)NC2CCCCC2)[C@@H](C)CN([C@H](C)CO)C(=O)c2cc(NC(=O)Nc3ccc(C(F)(F)F)cc3)ccc2O1,99*,16,0,18,0.22
COc1ccc(CN(C)C[C@H]2Oc3ccc(NS(=O)(=O)c4ccc(OC)cc4)cc3C(=O)N([C@@H](C)CO)C[C@H]2C)cc1,26,36,2,8,-0.28
CCOC(=O)C1CCCN(Cc2nc(N)nc(Nc3ccccc3)n2)C1 (configuration not stated),113*,/,0,6,/
C[C@@H]1CN([C@H](C)CO)C(=O)c2cc(NC(=O)CCCCCC(=O)Nc3ccccc3N)ccc2O[C@@H]1CN(C)Cc1ccc(Cl)c(Cl)c1,/,/,/,/,-0.21
O=C1c2cccc3cccc(c23)C(=O)N1NCCO,-16,-32,1,-19,-0.13
Cc1c(C)c(C)c(CSc2ccccn2)c(C)c1C,33,-12,1,4,0.028
COC(=O)c1ccccc1NC(=O)CN(C)S(=O)(=O)c1ccc2ccccc2c1,36,/,/,3,/
COc1ccc(S(=O)(=O)N(C)C[C@@H]2Oc3ccc(NC(=O)Nc4ccc(C(F)(F)F)cc4)cc3C(=O)N([C@@H](C)CO)C[C@H]2C)cc1,48,/,0,-9,0.019
COc1ccc(-c2nc3cc(C(C)C)ccc3o2)cc1NC(=O)COc1ccccc1C,106*,/,0,-20,/
CC(=O)NC(=O)NCc1ccccc1,-3,/,1,4,-0.16
CCN1C(=O)C(=Cc2c(O)n(CC)c(=O)n(CC)c2=O)C(=O)N(CC)C1=O,0,27,-1,-11,0.15
O=C(COc1ccc(Br)cc1)NCC1CCCO1 (configuration not stated),3,-8,0,-23,9.5*
C[C@@H]1CN([C@@H](C)CO)C(=O)Cc2cc(NC(=O)Nc3ccc4c(c3)OCO4)ccc2O[C@@H]1CN(C)S(=O)(=O)c1ccc(F)cc1,2,28,-1,4,0.19
C[C@H]1CN([C@@H](C)CO)C(=O)c2cc(NS(=O)(=O)c3ccc(F)cc3)ccc2O[C@H]1CN(C)Cc1ccc(Cl)c(Cl)c1,11,14,1,1,0.17
CC1(C)CC(=O)C=C(Sc2nc3cc(Cl)ccc3s2)C1,120*,?,-45,?,0.78
O=C(O)CCC(=O)Nc1ccc(Br)c2cccnc12,8,/,-2,-16,/
COc1ccc(CCNS(=O)(=O)c2ccc(OC)c(Cl)c2Cl)cc1OC,16,/,/,-5,/
C[C@@H]1CN([C@H](C)CO)C(=O)Cc2cc(NC(=O)Nc3ccc4c(c3)OCO4)ccc2O[C@H]1CN(C)C,16,-10,0,3,11*
Fc1cccc(Cl)c1CSC1=NCCN1,136*,38,-1,17,-0.17
SMILES,NOMO-1 viab,Shh pathway inh,PD-1 reversal,MITF inhib,YB-1 expression
COc1ccc(CN(C)C[C@H]2Oc3ccc(NC(=O)Nc4ccc(C(F)(F)F)cc4)cc3C(=O)N([C@H](C)CO)C[C@@H]2C)cc1,104*,26,-5,-9,0.1
CCN=C1SC(CC(=O)Nc2sc3c(c2C(=O)OCC)CCCC3)C(=O)N1CC (configuration not stated),19,3,-1,18,-0.12
C[C@H](CO)N1C[C@H](C)[C@H](CN(C)Cc2ccc(C(=O)Nc3ccccc3N)cc2)Oc2ccc(N(C)C)cc2CC1=O,141*,/,-2,37,-0.21
CC1(C)CC(=O)c2cc(C(=O)NCCCN3CCOCC3)c(=O)n(-c3ccccc3)c2C1,1,/,-2,-19,/
C[C@H]1CN([C@@H](C)CO)C(=O)c2cc(NC(=O)C3CCCCC3)ccc2O[C@H]1CN(C)Cc1ccc(C(=O)Nc2ccccc2N)cc1,110*,/,-4,28,0.11
CCOC(=O)CSc1sc(C(=O)OCC)c2c1S(=O)(=O)N(C)c1ccccc1-2,120*,-12,0,12,-0.41
Cc1noc(C)c1S(=O)(=O)N(C)C[C@@H]1Oc2ccc(NC(=O)C3CC3)cc2CC(=O)N([C@H](C)CO)C[C@@H]1C,25,70*,/,-11,-0.17
CC(C)c1ccc(NCC(O)CSc2ccccc2)cc1 (configuration not stated),110*,-36,-1,-25,-0.4
Cc1ccc(S(=O)(=O)N(Cc2cc3cccc(C)c3[nH]c2=O)c2ccccc2)cc1,116*,/,-3,0,/
C[C@@H]1O[C@@H](O[C@H]2[C@@H]3C=CO[C@@H](O[C@@H]4O[C@H](CO)[C@@H](O)[C@H](O)[C@H]4O)[C@@H]3[C@@]3(CO)O[C@@H]23)[C@H](OC(=O)/C=C/c2ccc(O)cc2)[C@H](O)[C@H]1O,/,65*,/,/,0.94
CCOC(=O)C1=C(C)NC(C)=C(C(=O)OC)C1c1cccc(Cl)c1Cl (configuration not stated),27,23,/,11,0.1
C[C@H](CO)N1C[C@H](C)[C@H](CN(C)Cc2ccc(C(F)(F)F)cc2)Oc2ccc(NC(=O)Nc3ccc(F)cc3)cc2C1=O,33,/,-5,22,-0.25
CC(O)CC(=O)c1cc(O)ccc1O (configuration not stated),-1,-8,2,3,4.6*
C[C@H](CO)N1C[C@H](C)[C@H](CN(C)Cc2ccc(Oc3ccccc3)cc2)Oc2c(NC(=O)Nc3ccc4c(c3)OCO4)cccc2C1=O,116*,16,-3,3,0.094
COc1ccc2c(c1)OC/C(=C\c1ccc(OC)c(O)c1)C2=O,107*,?,/,2,-0.055
C[C@@H]1CN([C@H](C)CO)C(=O)Cc2cc(NC(=O)CCCCCC(=O)Nc3ccccc3N)ccc2O[C@H]1CN(C)Cc1ccc(Cl)c(Cl)c1,108*,/,-1,10,-0.11
C[C@H]1CN([C@@H](C)CO)C(=O)Cc2cc(NC(=O)C3CC3)ccc2O[C@H]1CN(C)Cc1ccc(C(=O)Nc2ccccc2N)cc1,128*,/,-2,15,-0.39

# Screens: PubChem BioAssay, Broad Institute
